L major viab: Leishmania major promastigote growth inhibition; Leishmania major promastigotes, resazurin fluorescence viability; inhibition, % at 10 µM; 200,000 compounds, 9% hits; in the data active = inhibition above about 50%;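 also: promastigotes grown with compound for 44 hours at 28 °C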
CHOP inh: blocks CHOP induction under ER stress. 220,000 compounds, 3.8% hits. CHO-K1 CHOP-promoter luciferase, tunicamycin-induced, 15-18 h. inhibition, % at 10 µM. AID 2732;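 active = compounds that reduced the stress-induced luciferase reporter signal by more than about 70% of percent inhibition, limit read from the data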
RAM inhibit: inhibitors of the yeast RAM network; S. cerevisiae dse1pr::URA3 reporter, 5-FOA growth OD615, 2 d; analog-sensitive cbk1-as2 kinase mutant strain; inhibition, % at 50 µM; 190,000 compounds, 1.8% hits; AID 868;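 active = inhibition above a set limit, 3 SD over mean compound inhibition, cut at about 8.4% in these data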;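 also: inhibition rescues growth on 5-FOA so higher OD means more RAM inhibition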
WT yeast gro inh: growth inhibition of WT yeast, mitochondrial fusion screen. mitochondrial fusion phenotypic screen, WT strain. inhibition, % at 10 µM. 190,000 compounds, 2.1% hits. AID 1362; in the data active = inhibition above about 58%; tested in S. cerevisiae
Numbers stand for hits; – = inactive; · = not tested or not shown. Hits are enriched below; roughly 13% of the tested compounds scored in any of these assays.

SMILES | L major viab | CHOP inh | RAM inhibit | WT yeast gro inh
Cc1cc(N2CCCCC2)nc2ccccc12 | – | – | – | –
Cc1cc(NC(=O)CSc2nc3cc(C(=O)NCCCOC(C)C)ccc3c(=O)n2Cc2ccco2)no1 | – | – | – | –
O=C(N/N=C\c1ccc2c(c1)OCO2)c1ccc(Cn2cc(Br)c([N+](=O)[O-])n2)o1 | 83 | – | – | –
Cc1nc2ccccc2nc1OCC(=O)Nc1ccc2ccccc2c1 | 59 | – | – | –
CCCCOC(=O)C1=C(C)Nc2ncnn2C1c1ccc(OC)c(OC)c1 (stereo not given) | 75 | – | – | –
CC(OC(=O)C1=COCCO1)C(=O)Nc1ccccc1C#N (stereo not given) | – | – | – | –
CCCc1nc(NCc2ccccn2)c2nnn(Cc3ccccc3F)c2n1 | – | – | – | –
CCN1CCN(c2nc(N)c([N+](=O)[O-])c(Nc3cccc(C)c3)n2)CC1 | 100 | – | – | –
CC1CCN(C2=NC(=O)/C(=C/c3cn(-c4ccccc4)nc3-c3cccc(S(=O)(=O)N(C)C)c3)S2)CC1 | 80 | – | – | –
C/C(=N/N=C/c1ccc(N(C)C)cc1)c1ccccc1 | 80 | – | – | –
COc1ccc(NC(=O)c2ccc3ccccc3n2)cc1S(=O)(=O)Nc1ccccc1Cl | 97.5 | – | – | –
N#C/C(=C\c1ccncc1)c1nc2c(s1)CCCC2 | 58 | – | – | –
COc1cccc2cc(C(C)N(CCCN3CCOCC3)C(=S)Nc3cccc(C)c3)oc12 (stereo not given) | – | – | – | –
CCNC(=S)N/N=C(\C)c1cc2ccccc2o1 | – | – | – | –
O=C(NC(=S)NCCN1CCOCC1)c1ccccc1Cl | 58 | – | – | –
CCCCc1nnc(NC(=O)COc2ccc3c(C)cc(=O)oc3c2)s1 | · | – | · | ·
CN(c1ccccc1)S(=O)(=O)c1cc(C(=O)OCC(N)=O)ccc1Cl | – | – | – | –
Cc1ccc(C(=O)N/C(=C\c2cccs2)C(=O)NCCc2c[nH]c3ccccc23)cc1 | – | – | – | –
C=CCn1cccc(C(=O)Nc2ccc(OCC)cc2)c1=O | – | – | – | –
Cc1ccc(S(=O)(=O)N(Cc2ccccc2)Cc2ccco2)cc1 | 88 | – | – | 76
O=S(=O)(Nc1ccc2ccccc2n1)c1ccc2c(c1)CCO2 | · | – | · | ·
CC(=O)Nc1ccc(N2N=C(C)C(N=Nc3ccccc3)C2=O)cc1 (stereo not given) | – | – | – | –
CCOC(=O)C1=C(N)n2c(s/c(=C\c3ccncc3)c2=O)=C(C(=O)OCC)C1c1ccncc1 (stereo not given) | 52 | – | – | –
C=C(C)C1CC=C(C)/C(=N/NC(=O)c2ccc(NC(=O)CCC)cc2)C1 (stereo not given) | 100 | – | – | –
COC(=O)c1ccc(Oc2cc(C)nc(-n3nc(C)cc3C)n2)cc1 | – | · | – | 70
SMILES | L major viab | CHOP inh | RAM inhibit | WT yeast gro inh
CC(C)CN=C(NS(=O)(=O)c1ccccc1)C(Cl)(Cl)Cl | 89.7 | – | – | –
O=c1[nH]c(/C(Cl)=C/c2c(F)cccc2Cl)nc2cc(Cl)ccc12 | 79 | 79 | – | –
CCn1c(SCc2cccc(C(F)(F)F)c2)nnc1-c1ccco1 | – | – | 9.6 | –
CCC(=O)NC(c1cccs1)c1cc(Cl)c2cccnc2c1O (stereo not given) | 98.2 | – | – | –
Cc1ccc(NC(=O)NCCCc2ccccc2)cc1 | – | – | – | –
Oc1ccc(N2CCN(C(c3cccnc3)c3nnnn3Cc3ccccc3)CC2)cc1 (stereo not given) | 65 | – | – | –
CCn1c(C(=O)N2CCC(C(=O)NCc3cccs3)CC2)cc2sccc21 | – | – | – | –
CCOc1ccc(Oc2ccc(Cl)cc2N)cc1 | – | – | – | –
COC(=O)C(=Cc1ccc(OCc2ccc([N+](=O)[O-])cc2)c(OC)c1)C(=O)OC | – | – | 9.2 | –
CCc1cccc(NC(=S)N2CCC(c3ccccc3)C2)c1 (stereo not given) | – | – | – | 76.3
Cc1ccc(S(=O)(=O)NCC(=O)Nc2ccc(C(F)(F)F)cc2)cc1 | – | 92 | – | ·
C/C(N)=C(/C#N)C(=O)CSc1nnc(-c2ccccc2)n1C | · | – | · | ·
CCC(C)(C)n1nnnc1C(c1ccc2ncccc2c1)N1CCN(Cc2ccc3c(c2)OCO3)CC1 (stereo not given) | 99 | – | – | –
O=C(Nc1cccc(F)c1)NC1CCN(Cc2ccccc2)CC1 | 56 | – | – | –
COC(=O)C1CCN(CC(=O)NC(=O)NC2CCCCC2)CC1 | – | – | – | –
Cn1c(N2CCOCC2)c(/C=N/OC(=O)c2ccc(F)cc2)c2ccccc21 | 100 | – | – | –
O=C(/C=C/c1ccccc1)Nc1ccc(N2CCCCC2)cc1 | – | – | – | –
Oc1ccc(NCc2ccccc2OCc2ccccc2F)cc1 | 100 | 85 | – | –
COc1ccccc1NS(=O)(=O)c1cc(NC(=O)CC(C)(C)C)ccc1N1CCOCC1 | 98 | – | – | –
CCOC(=O)C1CCN(CCC(=O)Nc2ccc(C)cc2)CC1 | 56 | – | – | –
CC(=O)NCCC(=O)Nc1sc2c(c1-c1nc3ccccc3[nH]1)CCCC2 | 98.0 | – | – | –
O=C1CN(C(=O)c2ccccc2F)c2ccccc2N1 | – | – | – | –
CC1(C)CC(NC(=O)COc2ccc3ccccc3c2)CC(C)(C)N1 | 83 | – | – | –
O=C(c1cc2ccccc2o1)N(C1CC1)C1(C(=O)Nc2ccccc2)CCCC1 | – | – | – | 72.1
CN1/C(=C/c2cc[n+](C)c3ccccc23)C=Cc2ccccc21 | 100.7 | – | – | 91.0
SMILES | L major viab | CHOP inh | RAM inhibit | WT yeast gro inh
CC(C)CC(=O)NC(c1ccccc1Cl)c1c(O)ccc2ccccc12 (stereo not given) | 100 | – | – | –
Cc1cc(-c2nn(-c3ccccc3)cc2/C=C2\SC(N)=NC2=O)ccc1OC(C)C | – | – | – | –
O=C(Nc1ccc2c(c1)C(=O)N(CC1CCCO1)C2=O)c1cccc(Br)c1 (stereo not given) | – | 73 | – | –
O=C(N/N=C/c1cccnc1)c1cc2ccccc2o1 | – | – | – | –
CN1c2ccccc2C(C)(C)C12CC(CCl)=NO2 (stereo not given) | – | – | – | ·
O=C(CN1C(=O)C2C3CC(C(Br)C3Br)C2C1=O)Nc1ccc(C(=O)O)cc1 (stereo not given) | · | – | · | ·
CCOC(=O)c1nn(-c2ccc(OC)cc2)c(=O)c2c(N)scc12 | – | – | – | –
COCc1ccc(C(=O)N2CCCC(CCC(=O)NCc3ccccc3F)C2)o1 (stereo not given) | – | – | – | –
Cc1ccc(-n2nnnc2SCC(=O)N2CCc3ccccc3C2)c(C)c1 | – | – | – | 60.8
COC(=O)c1ccc(Cl)c(NC(=O)CN(c2ccccc2)S(=O)(=O)c2ccc(OC)cc2)c1 | – | – | – | –
COc1ccc(-c2cc(C(F)F)n3ncc(C(=O)N4CCCCC4)c3n2)cc1 | 100 | – | – | –
COC(=O)c1ccc(NC(CC(C)C)C(=O)OC)c([N+](=O)[O-])c1 (stereo not given) | 52 | – | – | –
CCCCCCCCOC(=O)CCc1c(C)[nH]c(=S)[nH]c1=O | – | – | 8.8 | –
Cc1nc2ccccn2c1C(=O)NC1CCCc2ccccc21 (stereo not given) | – | – | – | –
Cc1ccccc1NC(=O)C(=O)c1cn(C)c2ccccc12 | – | – | – | –
CC1(C)CC(CCN(Cc2ccccc2)C(=O)c2ccco2)(c2ccccc2)CCO1 (stereo not given) | – | – | – | 63
COc1ccc(NS(=O)(=O)c2ccc(S(=O)(=O)N3CCCC3)cc2)cc1 | 52 | – | – | –
